Measurements as given in the supplement of paper PMC11732987, “Enantioselective OTUD7B fragment discovery through chemoproteomics screening and high-throughput optimisation” (Communications Chemistry, 2025).

How the values were obtained:
Assay in all cases: log2 ratio of Biotin-Ahx-Ub-VS probe labelling (fragment/DMSO); higher = less target engagement (more negative = stronger competition), active = hit call of the paper (q ≤ 0.05, log2 ratio ≤ -1)
Conditions in all cases: compound concentration: 200 uM; treatment time: 3 h
USP34 = USP34 (UniProt Q70CQ2)
Sequence of USP34 (Q70CQ2 whole entry, the tested form may be a part): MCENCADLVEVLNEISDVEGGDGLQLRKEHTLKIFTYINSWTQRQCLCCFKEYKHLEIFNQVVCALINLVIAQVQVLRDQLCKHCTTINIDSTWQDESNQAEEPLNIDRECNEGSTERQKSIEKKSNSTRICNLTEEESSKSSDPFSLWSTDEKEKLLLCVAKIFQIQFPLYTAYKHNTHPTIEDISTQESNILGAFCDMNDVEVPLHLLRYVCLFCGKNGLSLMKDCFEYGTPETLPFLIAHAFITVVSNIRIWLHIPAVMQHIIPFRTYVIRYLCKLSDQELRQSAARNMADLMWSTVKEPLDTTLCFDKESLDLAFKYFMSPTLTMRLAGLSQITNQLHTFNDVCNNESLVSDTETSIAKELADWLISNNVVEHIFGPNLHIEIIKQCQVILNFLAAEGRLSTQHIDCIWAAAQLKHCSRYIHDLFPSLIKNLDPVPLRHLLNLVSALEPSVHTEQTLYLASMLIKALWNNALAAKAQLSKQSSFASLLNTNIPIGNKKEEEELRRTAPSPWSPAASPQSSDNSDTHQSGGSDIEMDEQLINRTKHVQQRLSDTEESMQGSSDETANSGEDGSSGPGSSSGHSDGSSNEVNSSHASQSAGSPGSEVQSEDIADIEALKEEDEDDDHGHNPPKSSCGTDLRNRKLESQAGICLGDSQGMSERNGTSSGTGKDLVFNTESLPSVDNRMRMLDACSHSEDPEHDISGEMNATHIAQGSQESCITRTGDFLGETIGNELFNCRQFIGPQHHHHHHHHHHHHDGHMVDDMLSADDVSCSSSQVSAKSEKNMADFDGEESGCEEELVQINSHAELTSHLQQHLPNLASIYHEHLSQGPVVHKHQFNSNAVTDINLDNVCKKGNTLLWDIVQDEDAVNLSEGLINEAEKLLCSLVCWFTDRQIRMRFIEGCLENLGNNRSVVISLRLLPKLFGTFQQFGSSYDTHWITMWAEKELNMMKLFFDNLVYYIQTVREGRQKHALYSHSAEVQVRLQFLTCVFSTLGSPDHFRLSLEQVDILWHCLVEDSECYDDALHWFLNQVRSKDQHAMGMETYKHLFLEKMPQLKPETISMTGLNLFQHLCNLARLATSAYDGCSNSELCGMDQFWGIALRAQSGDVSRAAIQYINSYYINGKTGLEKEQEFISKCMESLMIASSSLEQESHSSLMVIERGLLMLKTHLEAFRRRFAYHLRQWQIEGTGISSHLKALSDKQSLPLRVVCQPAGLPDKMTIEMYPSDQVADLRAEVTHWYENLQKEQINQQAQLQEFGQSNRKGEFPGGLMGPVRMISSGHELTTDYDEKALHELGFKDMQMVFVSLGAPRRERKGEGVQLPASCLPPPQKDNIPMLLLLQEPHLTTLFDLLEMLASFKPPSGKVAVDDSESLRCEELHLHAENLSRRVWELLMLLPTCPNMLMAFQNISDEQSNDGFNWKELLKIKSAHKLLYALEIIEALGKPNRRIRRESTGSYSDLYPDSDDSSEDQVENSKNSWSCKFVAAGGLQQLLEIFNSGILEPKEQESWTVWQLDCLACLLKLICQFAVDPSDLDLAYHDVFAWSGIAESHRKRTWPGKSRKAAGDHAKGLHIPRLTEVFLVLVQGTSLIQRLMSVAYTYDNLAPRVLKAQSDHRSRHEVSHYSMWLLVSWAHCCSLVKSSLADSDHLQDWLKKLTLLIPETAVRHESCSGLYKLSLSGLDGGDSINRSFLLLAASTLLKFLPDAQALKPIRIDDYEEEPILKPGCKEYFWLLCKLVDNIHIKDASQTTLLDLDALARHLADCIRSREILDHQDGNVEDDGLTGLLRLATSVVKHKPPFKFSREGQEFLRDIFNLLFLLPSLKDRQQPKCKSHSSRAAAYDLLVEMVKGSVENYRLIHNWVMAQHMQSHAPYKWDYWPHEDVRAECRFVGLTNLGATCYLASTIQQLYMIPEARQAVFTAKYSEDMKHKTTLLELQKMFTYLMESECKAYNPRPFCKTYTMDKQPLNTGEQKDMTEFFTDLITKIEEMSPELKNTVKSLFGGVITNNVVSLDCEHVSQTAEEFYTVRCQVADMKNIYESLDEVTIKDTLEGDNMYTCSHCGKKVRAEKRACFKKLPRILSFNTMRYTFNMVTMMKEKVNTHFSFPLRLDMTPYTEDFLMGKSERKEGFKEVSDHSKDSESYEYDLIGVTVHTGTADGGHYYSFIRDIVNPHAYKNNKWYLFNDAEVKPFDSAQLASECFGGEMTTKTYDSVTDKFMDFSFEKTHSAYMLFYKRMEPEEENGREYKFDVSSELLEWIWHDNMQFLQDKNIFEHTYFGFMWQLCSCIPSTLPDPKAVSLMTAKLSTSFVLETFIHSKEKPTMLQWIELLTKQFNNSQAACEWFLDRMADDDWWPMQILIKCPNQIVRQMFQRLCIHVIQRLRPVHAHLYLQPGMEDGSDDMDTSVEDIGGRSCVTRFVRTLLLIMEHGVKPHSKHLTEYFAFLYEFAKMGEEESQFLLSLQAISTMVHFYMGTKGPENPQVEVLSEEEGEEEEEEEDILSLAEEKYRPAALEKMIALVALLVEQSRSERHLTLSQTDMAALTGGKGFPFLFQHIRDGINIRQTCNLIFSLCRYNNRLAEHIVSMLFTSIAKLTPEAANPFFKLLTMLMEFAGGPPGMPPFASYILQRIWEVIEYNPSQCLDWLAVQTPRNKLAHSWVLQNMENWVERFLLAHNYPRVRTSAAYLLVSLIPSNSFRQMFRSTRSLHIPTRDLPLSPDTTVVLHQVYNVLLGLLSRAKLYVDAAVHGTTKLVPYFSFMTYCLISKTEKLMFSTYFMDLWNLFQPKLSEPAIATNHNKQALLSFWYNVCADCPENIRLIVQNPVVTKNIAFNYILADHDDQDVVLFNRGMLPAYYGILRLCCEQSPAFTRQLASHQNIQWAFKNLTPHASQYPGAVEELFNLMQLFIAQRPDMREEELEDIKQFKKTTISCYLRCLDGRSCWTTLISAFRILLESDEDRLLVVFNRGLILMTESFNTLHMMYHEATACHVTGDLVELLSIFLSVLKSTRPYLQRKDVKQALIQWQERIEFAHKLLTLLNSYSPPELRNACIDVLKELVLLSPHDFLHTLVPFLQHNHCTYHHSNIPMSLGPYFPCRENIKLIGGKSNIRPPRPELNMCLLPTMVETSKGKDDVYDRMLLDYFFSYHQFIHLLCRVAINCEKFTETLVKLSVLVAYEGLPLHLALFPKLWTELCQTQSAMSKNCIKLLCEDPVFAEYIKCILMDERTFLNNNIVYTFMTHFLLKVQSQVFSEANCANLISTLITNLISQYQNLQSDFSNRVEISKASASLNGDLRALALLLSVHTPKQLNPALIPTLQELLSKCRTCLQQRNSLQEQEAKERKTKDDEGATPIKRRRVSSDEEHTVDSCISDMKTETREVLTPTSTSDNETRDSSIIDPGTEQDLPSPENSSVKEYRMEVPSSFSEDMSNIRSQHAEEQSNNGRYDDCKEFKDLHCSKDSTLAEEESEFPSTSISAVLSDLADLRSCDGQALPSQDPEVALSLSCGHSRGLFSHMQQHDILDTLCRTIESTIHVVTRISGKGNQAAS
In short: (§1)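 The table lists average log2 ratios of fragment over vehicle, from an unpaired t-test on global-median-normalised Spectronaut label-free quantities. Proteins with ≥2 unique peptides were used. Samples were HEK293T lysate (495 µg) treated in triplicate with fragment at 200 µM or vehicle for 3 h, then with Biotin-Ahx-Ub-VS (0.5 µM final) for 1 h, with labelled DUBs NeutrAvidin-enriched and run by diaPASEF LC-MS/MS.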

USP36 = target: T1, USP36 (UniProt Q9P275)
T1 sequence (whole entry): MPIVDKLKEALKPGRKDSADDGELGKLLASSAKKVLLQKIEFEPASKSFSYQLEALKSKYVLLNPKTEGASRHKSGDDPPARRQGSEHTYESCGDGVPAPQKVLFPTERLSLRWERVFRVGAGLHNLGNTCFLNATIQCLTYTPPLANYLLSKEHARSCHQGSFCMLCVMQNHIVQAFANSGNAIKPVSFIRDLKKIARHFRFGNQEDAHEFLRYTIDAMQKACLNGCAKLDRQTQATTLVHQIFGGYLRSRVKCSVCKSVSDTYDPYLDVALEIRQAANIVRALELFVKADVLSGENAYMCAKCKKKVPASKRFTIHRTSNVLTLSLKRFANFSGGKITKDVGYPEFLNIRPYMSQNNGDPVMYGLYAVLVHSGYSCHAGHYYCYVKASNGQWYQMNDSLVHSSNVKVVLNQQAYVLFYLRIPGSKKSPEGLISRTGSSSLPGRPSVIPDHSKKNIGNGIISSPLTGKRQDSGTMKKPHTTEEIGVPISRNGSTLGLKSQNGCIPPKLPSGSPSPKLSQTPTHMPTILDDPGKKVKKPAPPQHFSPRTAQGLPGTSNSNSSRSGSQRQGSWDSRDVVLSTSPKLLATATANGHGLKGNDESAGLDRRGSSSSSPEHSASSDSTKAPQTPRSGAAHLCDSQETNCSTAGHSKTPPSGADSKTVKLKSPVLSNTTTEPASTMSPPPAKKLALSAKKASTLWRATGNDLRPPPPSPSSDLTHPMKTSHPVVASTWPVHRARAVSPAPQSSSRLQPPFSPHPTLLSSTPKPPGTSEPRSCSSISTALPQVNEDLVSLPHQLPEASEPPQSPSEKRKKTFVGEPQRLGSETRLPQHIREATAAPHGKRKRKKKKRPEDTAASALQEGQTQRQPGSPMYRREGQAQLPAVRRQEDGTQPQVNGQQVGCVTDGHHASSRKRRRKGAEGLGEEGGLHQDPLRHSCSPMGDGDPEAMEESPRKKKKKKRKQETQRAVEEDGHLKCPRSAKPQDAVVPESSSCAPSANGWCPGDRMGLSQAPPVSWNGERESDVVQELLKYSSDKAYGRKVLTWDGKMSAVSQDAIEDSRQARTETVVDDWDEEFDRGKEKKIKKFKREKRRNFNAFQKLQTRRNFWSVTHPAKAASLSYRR
In short: as §1

USP38 = target: T2, USP38 (UniProt Q8NB14)
T2 sequence (whole entry): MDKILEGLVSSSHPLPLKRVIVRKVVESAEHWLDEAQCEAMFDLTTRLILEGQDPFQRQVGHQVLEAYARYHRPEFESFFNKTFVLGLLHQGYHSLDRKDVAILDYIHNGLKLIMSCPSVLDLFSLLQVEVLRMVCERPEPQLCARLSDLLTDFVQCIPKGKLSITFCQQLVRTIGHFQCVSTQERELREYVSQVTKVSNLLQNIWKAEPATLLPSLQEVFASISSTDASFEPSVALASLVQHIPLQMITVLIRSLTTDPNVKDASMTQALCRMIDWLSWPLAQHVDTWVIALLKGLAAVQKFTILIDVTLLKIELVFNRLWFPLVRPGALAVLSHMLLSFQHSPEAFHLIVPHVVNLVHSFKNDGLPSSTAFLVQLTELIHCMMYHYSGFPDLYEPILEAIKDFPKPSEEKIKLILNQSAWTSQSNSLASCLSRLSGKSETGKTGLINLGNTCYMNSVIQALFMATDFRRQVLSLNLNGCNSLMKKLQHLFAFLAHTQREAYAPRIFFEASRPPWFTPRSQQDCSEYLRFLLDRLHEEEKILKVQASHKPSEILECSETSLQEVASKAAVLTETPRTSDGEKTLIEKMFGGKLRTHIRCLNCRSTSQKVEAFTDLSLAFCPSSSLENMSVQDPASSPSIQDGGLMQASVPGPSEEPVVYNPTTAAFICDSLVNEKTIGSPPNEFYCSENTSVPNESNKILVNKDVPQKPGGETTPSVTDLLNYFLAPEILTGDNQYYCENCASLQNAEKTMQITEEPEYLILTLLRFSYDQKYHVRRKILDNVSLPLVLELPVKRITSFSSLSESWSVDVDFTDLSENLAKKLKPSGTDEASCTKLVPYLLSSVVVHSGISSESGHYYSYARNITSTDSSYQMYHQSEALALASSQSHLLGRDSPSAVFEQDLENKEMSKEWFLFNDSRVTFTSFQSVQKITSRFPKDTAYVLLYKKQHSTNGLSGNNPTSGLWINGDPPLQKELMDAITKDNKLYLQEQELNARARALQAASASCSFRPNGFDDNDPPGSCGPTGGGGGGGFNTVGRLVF
In short: as §1

USP39 = target: T3, USP39 (UniProt Q53GS9)
T3 sequence (whole entry): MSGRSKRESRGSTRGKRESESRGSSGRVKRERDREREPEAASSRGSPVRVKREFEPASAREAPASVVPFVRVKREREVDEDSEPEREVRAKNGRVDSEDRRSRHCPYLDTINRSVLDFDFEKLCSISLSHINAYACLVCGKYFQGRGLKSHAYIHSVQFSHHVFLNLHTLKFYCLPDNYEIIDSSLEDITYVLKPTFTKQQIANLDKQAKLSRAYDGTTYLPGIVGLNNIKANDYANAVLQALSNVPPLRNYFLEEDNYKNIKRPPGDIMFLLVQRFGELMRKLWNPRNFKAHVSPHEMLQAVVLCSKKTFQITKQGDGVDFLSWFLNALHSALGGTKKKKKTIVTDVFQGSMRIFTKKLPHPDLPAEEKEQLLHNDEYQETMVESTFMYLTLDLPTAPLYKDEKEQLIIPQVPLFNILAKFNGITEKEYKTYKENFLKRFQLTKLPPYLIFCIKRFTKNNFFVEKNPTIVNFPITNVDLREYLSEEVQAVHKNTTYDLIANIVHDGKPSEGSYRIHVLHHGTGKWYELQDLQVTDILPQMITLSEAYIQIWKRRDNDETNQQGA
In short: as §1

USP4 = target: T4, USP4 (UniProt Q13107)
T4 sequence (whole entry): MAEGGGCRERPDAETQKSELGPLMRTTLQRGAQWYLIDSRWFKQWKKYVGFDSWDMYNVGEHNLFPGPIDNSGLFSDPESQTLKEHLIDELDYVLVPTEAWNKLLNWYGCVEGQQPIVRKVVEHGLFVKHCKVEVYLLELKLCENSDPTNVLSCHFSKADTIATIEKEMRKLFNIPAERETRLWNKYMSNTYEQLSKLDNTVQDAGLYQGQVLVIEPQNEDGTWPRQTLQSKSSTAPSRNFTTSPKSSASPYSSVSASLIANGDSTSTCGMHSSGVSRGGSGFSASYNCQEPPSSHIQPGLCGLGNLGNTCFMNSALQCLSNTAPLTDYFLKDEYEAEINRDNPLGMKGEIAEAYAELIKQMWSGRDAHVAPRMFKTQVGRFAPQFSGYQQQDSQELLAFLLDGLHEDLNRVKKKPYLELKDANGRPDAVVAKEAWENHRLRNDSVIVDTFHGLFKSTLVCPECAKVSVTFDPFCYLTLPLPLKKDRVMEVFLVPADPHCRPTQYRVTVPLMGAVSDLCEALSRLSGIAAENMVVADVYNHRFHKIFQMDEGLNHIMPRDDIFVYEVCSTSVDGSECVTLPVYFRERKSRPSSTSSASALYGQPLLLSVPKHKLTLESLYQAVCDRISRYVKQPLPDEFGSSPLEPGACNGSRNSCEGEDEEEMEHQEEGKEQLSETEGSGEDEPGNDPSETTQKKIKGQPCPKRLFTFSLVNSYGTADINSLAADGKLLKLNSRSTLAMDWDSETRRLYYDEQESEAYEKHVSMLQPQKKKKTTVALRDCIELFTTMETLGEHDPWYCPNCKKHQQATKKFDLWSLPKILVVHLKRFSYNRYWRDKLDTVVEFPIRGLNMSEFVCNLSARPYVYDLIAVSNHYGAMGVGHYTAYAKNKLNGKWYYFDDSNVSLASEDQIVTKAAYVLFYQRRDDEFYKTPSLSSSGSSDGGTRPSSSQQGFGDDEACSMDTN
In short: as §1

Measured: log2 ratio of Biotin-Ahx-Ub-VS probe labelling

O=C(CCl)NCCc1cccc2ccccc12
inactive: USP34 -0.192 | USP36 -0.0173 | USP38 0.0792 | USP39 -0.0508 | USP4 0.143
